# Data from PubChem BioAssay (NCI).
# The panel holds about 83,000 compounds, 20% with a hit somewhere; the sample as a whole holds those more often.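 Single-dose data. Exposure time 48 hours. Values below 10 considered active.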 Values without a mark were called inactive. The source made the active and inactive calls.
# Experiments:
# Experiment in all cases: NCI-60 one-dose screen, 48 h (100 = growth as untreated, 0 = no growth, -100 = all killed)
# Conditions in all cases: 10 µM
# [1] = test system: DU-145 prostate
# [2] = test system: K-562 leukemia
# [3] = test system: MALME-3M melanoma
# [4] = test system: MDA-MB-231 breast
# [5] = test system: RXF 393 renal
# [6] = test system: SF-268 CNS
# [7] = test system: SF-295 CNS
# [8] = test system: SF-539 CNS
# [9] = test system: UACC-257 melanoma
# [10] = test system: M14 melanoma
# [11] = test system: HCT-15 colon
# [12] = test system: HT29 colon
# [13] = test system: SNB-75 CNS
# [14] = test system: SNB-19 CNS
# [15] = test system: U251 CNS
# [16] = test system: PC-3 prostate
# [17] = test system: SK-MEL-5 melanoma
# [18] = test system: UACC-62 melanoma
# [19] = test system: LOX IMVI melanoma
# [20] = test system: SK-MEL-28 melanoma
Compound,growth [1],growth [2],growth [3],growth [4],growth [5],growth [6],growth [7],growth [8],growth [9],growth [10],growth [11],growth [12],growth [13] [%],growth [14],growth [15],growth [16],growth [17],growth [18],growth [19],growth [20]
NC(N)=N/N=C(\N=Nc1ccccc1)c1ccc(Cl)cc1,47.3%,1.17% (active),85.6%,-12.5% (active),41.5%,34.2%,-5.99% (active),19.7%,70.9%,10.2%,22.1%,21.2%,60.6,81.9%,36.3%,25.1%,65.1%,-29.6% (active),-7.27% (active),75.3%
Cc1ccc(NCCN(C)CC(C)O)c2c(=O)c3ccc(Cl)cc3sc12 (stereo not given),59.7%,-61.2% (active),-24.2% (active),-16.4% (active),22.9%,58.4%,82.6%,81.5%,24.7%,-74.7% (active),21.2%,-27% (active),76.3,55%,8.57% (active),48.2%,46.9%,-68.7% (active),-82.9% (active),-53.5% (active)
COc1cc(-c2nn(-c3ccc(NC(=O)NCCCNC(=O)c4ccccc4)cc3)cc2-c2ccncc2)ccc1Cl,20.6%,12.4%,47.3%,19.1%,25.2%,37.6%,0.436% (active),-10.5% (active),63.3%,12.2%,20.3%,3.51% (active),25,55.8%,14.9%,19.4%,-43.5% (active),51.7%,15.1%,52.1%
CCCN1CN2C(=O)N3CN(CCC)CN4C(=S)N(C1)C2C34 (stereo not given),101%,105%,112%,98.6%,132%,97.3%,94.2%,95.3%,92.9%,94.5%,98.2%,99.5%,81,101%,97.3%,91.5%,107%,98%,103%,93.4%
COc1ccc(-c2cc(-c3ccccc3)nc(SCCCCCCC(=O)NO)n2)cc1,60%,26.7%,20.3%,68.9%,22.1%,97.4%,67.4%,73.2%,49.5%,48.2%,44.3%,27%,24.8,60.6%,51.5%,58.8%,13.1%,24.8%,13.1%,67.9%
COc1cc(-c2nn(-c3cccc(NC(=O)CN4CCOCC4)c3)cc2-c2cccnc2)ccc1Cl,82.3%,42.2%,80.5%,83.1%,85.1%,85.4%,76.8%,87%,93.9%,61%,66.7%,65.2%,65.5,88%,92.7%,58%,48.2%,61.4%,63.3%,–
O=C1c2ccccc2C(=O)c2c1ccc1c(=O)n(-c3ccccc3C(F)(F)F)nnc21,47.7%,15.2%,-51.3% (active),3.26% (active),28.9%,43.2%,52.5%,-27.2% (active),-23.6% (active),5.14% (active),3.36% (active),31.5%,34.6,18.2%,17.7%,12.9%,-94.3% (active),-34.8% (active),-5.7% (active),63.5%
C=C(C)[C@@H]1CC[C@]2(COCCC#N)CC[C@]3(C)[C@H](CC[C@@H]4[C@@]5(C)Cc6c([nH]c7ccccc67)C(C)(C)[C@@H]5CC[C@]43C)[C@@H]12,100%,100%,119%,109%,112%,101%,104%,101%,116%,98.7%,102%,89.7%,90.9,99.1%,102%,92.9%,98.2%,105%,92.1%,–
CCOC(=O)c1cc(C(=O)c2cc(OC)c(OC)c(OC)c2)n2nc(C)ccc12,21.1%,9.56% (active),77.9%,45.8%,33.6%,56.2%,41%,15%,55.5%,21%,25.3%,8.05% (active),47.7,54%,19.1%,30.6%,3.09% (active),59%,31%,70.3%
O=S(=O)(Oc1ccc(-c2ccc3sccc3c2)cc1)c1ccc(F)cc1,104%,78.7%,106%,108%,110%,108%,96.4%,110%,106%,113%,88.9%,96%,120,103%,101%,91%,97.6%,80.2%,96.9%,103%
CC(CN(C)C)Oc1ccccc1NC1=C(Cl)C(=O)C(Nc2ccccc2OC(C)CN(C)C)=C(Cl)C1=O (stereo not given),-99.3% (active),-11.2% (active),-76.6% (active),-77.5% (active),-90.7% (active),-81.8% (active),30.6%,-98% (active),-91.8% (active),-65% (active),-79% (active),-70.1% (active),35,3.85% (active),-84.2% (active),3.47% (active),-95.8% (active),-84.5% (active),-80.6% (active),-64.9% (active)
C=CCN(CC=C)C(=O)[C@H](CC)[C@@H]1CC[C@@H](C)[C@@H]([C@H](C)[C@@H](O)[C@@H](C)C(=O)[C@H](CC)C2O[C@]3(C=CC(=O)[C@]4(CC[C@@](C)([C@H]5CC[C@](O)(CC)[C@H](C)O5)O4)O3)[C@H](C)C[C@@H]2C)O1 (stereo not given in full),74.8%,18.7%,-25.1% (active),23.1%,21.4%,58.9%,5.69% (active),53.2%,20.6%,17.3%,11.5%,16.7%,38.7,23.8%,30.5%,14.7%,-12.3% (active),10.7%,36.9%,–
CCOC(=O)c1cc(C(=O)c2cc(OC)cc(OC)c2)n2nc(C)ccc12,21.9%,10.3%,74.3%,52.6%,13.6%,62.4%,23.9%,3.84% (active),59.5%,11.4%,32.2%,3.72% (active),18,39.4%,23.1%,25%,30.6%,46.7%,48.7%,–
NS(=O)(=O)Oc1ccc2c(ccn2C(=O)C23CC4CC(CC(C4)C2)C3)c1,116%,101%,115%,102%,115%,111%,97.8%,103%,102%,112%,110%,102%,117,98.5%,99.2%,103%,95%,98.8%,98.8%,–
O=C1CSC(=S)N1/N=C/c1ccc(Cl)s1,109%,105%,103%,99.4%,108%,91.9%,100%,95.1%,110%,107%,97.9%,110%,111,97.7%,99.3%,98.1%,97%,100%,88.5%,107%
